6 compounds from PubChem BioAssay AID743356 (Broad Institute, 2014) can be followed below.

The source made the active and inactive calls.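 Rule for the calls: active = compounds that cut cell viability with a fitted half-maximal dose no more than twice the top valid dose; inconclusive = flat curve inhibiting 30 to 70%, or a poor fit; inactive = the rest, including any rise in viability.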

The nature of this experiment: viability loss in A549 lung cells – cell-based, luminescence, dry powder, set 10, cytotoxicity control, dose response (AID 743356). The note with it: CellTiter-Glo ATP luminescence, 72 h; at 26 µM unless noted. For orientation: In ATP-based viability assays light output follows the ATP content of the culture.
In the case of `CCCNC(=O)N1CC[C@@H]2[C@@H](CO)N(C)c3ccc(-c4ccc(F)cc4)cc3[C@@H]21`, the max inhibition of viability %, hits give high values is -28.2% [at 0.38 µM] (inactive).

Turning to `CC(=O)c1ccc(N2CCN(C(=O)c3ccccc3Cl)CC2)cc1`, the max inhibition of viability %, hits give high values is 15.7% [at 0.195 µM] (inactive).

Take `CCCCCCCC(=O)N1CC[C@@H]2[C@@H](CO)N(C)c3ccc(-c4cccc(F)c4)cc3[C@@H]21`: the max inhibition of viability %, hits give high values is 20.6% [at 0.006 µM] (inactive).

For the compound `COc1ccccc1NC(=O)N1CC[C@@H]2[C@@H](CO)N(C)c3ccc(-c4ccc(F)cc4)cc3[C@@H]21`, the max inhibition of viability %, hits give high values was 13.3% [at 0.0015 µM] (inactive).

With `COc1ccc(NC(=O)N2CC[C@@H]3[C@@H](CO)N(C)c4ccc(-c5ccc(F)cc5)cc4[C@@H]32)cc1`, the max inhibition of viability %, hits give high values is -9.64% (inactive).

On to `CN1c2ccc(-c3ccc(F)cc3)cc2[C@H]2[C@H](CCN2C(=O)Cc2ccccn2)[C@H]1CO`, for which the max inhibition of viability %, hits give high values was -16.3% (inactive).
